Test results taken from PubChem BioAssay (NCI).
This is part of a sample that, as a whole, favours compounds with a hit. Of some 79,000 tested, about 15% had one in any assay. A number with no mark means an inactive call. Calls of active or inactive are those of the source. Rule as the data show it: active = growth inhibition above about 70%; inactive = the rest.

What was measured:
[1] = NCI Yeast Anticancer Drug Screen. Data for the rad50 strain (AID 155);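 also: 0% = growth of vehicle-only cultures of the same strain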; settings: S. cerevisiae rad50 strain growth inhibition; at 50.0 µM; stronger effect = higher value
Method in brief: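 Genetically altered yeast (DNA repair pathway); compound treatment; growth inhibition vs vehicle ctrl.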

[2] = NCI Yeast Anticancer Drug Screen. Data for the mec2-1 strain (AID 157); settings: S. cerevisiae mec2-1 strain, at 50.0 µM, stronger effect = higher value
Method in brief: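 Using mec2-1 yeast: add compound, measure growth, express inhibition versus vehicle-treated cultures.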

[3] = NCI Yeast Anticancer Drug Screen. Data for the sgs1 mgt1 strain (AID 161);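 also: 0% = growth of cultures given vehicle only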; settings: S. cerevisiae sgs1 mgt1 strain, at 50.0 µM, stronger effect = higher value
Method in brief: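 This yeast growth screen uses a strain with defined DNA-repair lesions; compound-treated growth is compared with vehicle-treated growth.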

[4] = NCI Yeast Anticancer Drug Screen. Data for the cln2 rad14 strain (AID 165);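 also: 0% = growth equal to vehicle treated cultures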; settings: S. cerevisiae cln2 rad14 strain, at 50.0 µM, stronger effect = higher value
Method in brief: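 Yeast strain cln2 rad14, bearing defects in cell cycle control and DNA repair, serves as the test system; values reflect growth inhibition compared with vehicle.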

[5] = NCI Yeast Anticancer Drug Screen. Data for the bub3 strain (AID 167); settings: S. cerevisiae bub3 mutant strain, at 50.0 µM, stronger effect = higher value
Method in brief: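 Yeast carrying a defined mutation is treated with each compound, and growth is compared with that of vehicle-exposed cells to give inhibition.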

[6] = NCI Yeast Anticancer Drug Screen. Data for the mlh1 rad18 strain (AID 175); settings: S. cerevisiae mlh1 rad18 strain growth inhibition; at 50.0 µM; stronger effect = higher value
Method in brief: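 Steps: expose repair-defective yeast to compound; measure growth; express inhibition against vehicle-treated controls.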

| Compound | growth inhibition [1] | growth inhibition [2] | growth inhibition [3] | growth inhibition [4] | growth inhibition [5] | growth inhibition [6] |
| --- | --- | --- | --- | --- | --- | --- |
| COc1ccc(C(C2=C(O)CC(C)OC2=O)C2=C(O)CC(C)OC2=O)cc1 (stereo unspecified) | -15.1% | -5.4% | -12.6% | -14.2% | -19.1% | -10% |
| COc1ccc(C(O)C2c3c(cc4c(c3OC)OCO4)CCN2C)c(CO)c1OC (stereo unspecified) | 14.4% | 12.8% | 17.6% | 37.5% | 17.9% | 7.45% |
| Clc1ccccc1C(Cl)c1ccccc1 (stereo unspecified) | 3.3% | -14.2% | -5.95% | -21.6% | -10.7% | -6.25% |
| COc1ccccc1/C=C/C(=O)c1sc(-c2cccnc2)nc1C | 38.5% | 17.5% | 5.3% | 17.9% | 23.9% | 33.5% |
| O=C(c1ccccc1)c1ccc2cccc3c2c1CC3 | 40.2% | 14.6% | 32.1% | 20.8% | 51.6% | 34.4% |
| C=CCOC(OCC=C)C(C)C | -0.5% | -12.2% | -13.9% | -3.4% | -23.4% | -3.4% |
| CCc1c(C)c(C#N)c(=S)n(C2OC(CO)C(O)C(O)C2O)c1C (stereo unspecified) | -61.8% | 3.95% | -19.7% | 9.4% | 8.35% | -4% |
| CCOc1c(Cl)cc(Cl)cc1C(c1ccc(Cl)cc1S(=O)(=O)O)c1cc(Cl)cc(Cl)c1OCC | 99.2% (active) | 99.3% (active) | 99.6% (active) | 98% (active) | 99% (active) | 99.2% (active) |
| O=S(=O)(O)CCc1ccccc1 | 1.9% | 9.15% | -10.9% | -7.5% | -21.1% | -26.5% |
| CCCC=NCCCC | -17.1% | -7.55% | -35.6% | -67% | -30% | -24.4% |
| CC1(C)OC2COC(c3[nH]nc4c(=O)[nH]c(=O)[nH]c34)C2O1 (stereo unspecified) | 1.1% | -5.65% | -26.9% | -20.8% | -64.3% | -5% |
| CC(C)CC(C)(CC(C)C)C(=O)O | 9.95% | -7.75% | 7.8% | -1.5% | -1.3% | 11.8% |
| Nc1ncnc(N)c1NC(=O)c1cccc(-c2ccccc2)c1 | 2.85% | 41.1% | 23.9% | 0.8% | 34.9% | -21.1% |
| COC1OC(COC(=O)c2ccccc2)C(SC(=O)c2ccccc2)C1OC(=O)c1ccccc1 (stereo unspecified) | -21.1% | -1.35% | -32.5% | -2% | -1.4% | -12.5% |
| S=c1[nH]c2ccccc2nc1NCc1ccccc1 | -1.55% | 2.75% | 2.15% | -19.8% | 10.1% | 2.3% |
| CN1NC(=O)CC1c1ccccc1 (stereo unspecified) | 18.9% | -3.65% | -10.8% | 11.1% | 0.25% | 5.45% |
| COc1ccc(CC2CC(Cc3ccc(OC)c(OC)c3)C(=O)O2)cc1OC (stereo unspecified) | -33.9% | 15.7% | -23.4% | -33.2% | 3.95% | 2.85% |
| Cc1cc2c(c3oc(C4(C)OC4C4OC4C)cc(=O)c13)C(=O)c1c(O)c(C3CC(C)(N(C)C)C(O)C(C)O3)cc(C3CC(N(C)C)C(O)C(C)O3)c1C2=O (stereo unspecified) | 88.6% (active) | 92.2% (active) | 90.7% (active) | 88.8% (active) | 89.2% (active) | 87.5% (active) |

| Compound | growth inhibition [1] | growth inhibition [2] | growth inhibition [3] | growth inhibition [4] | growth inhibition [5] | growth inhibition [6] |
| --- | --- | --- | --- | --- | --- | --- |
| O=C(OC1CC2CCC1C2)c1cc([N+](=O)[O-])cc([N+](=O)[O-])c1 (stereo unspecified) | 8.55% | -1.4% | -9% | -20.4% | -3.7% | -3% |
| N#Cc1cn(C2OC(CO)C3OC32)c2ncnc(NC(=O)c3ccccc3)c12 (stereo unspecified) | 28.9% | 9.1% | 14.7% | 10.3% | -4% | 15.5% |
| OCCc1ccc2ccccc2c1 | 4.05% | -5.95% | 3.05% | -9.3% | 13.8% | -1.15% |
| O=[N+]([O-])c1cccc(C2OCC3(CO2)COC(c2cccc([N+](=O)[O-])c2)OC3)c1 (stereo unspecified) | 2.95% | -21.8% | 6.5% | 10.2% | -3.1% | 10.8% |
| CC(C)C1CCC(C)(C=O)C1 (stereo unspecified) | -19.7% | -0.5% | -14.3% | -7.85% | -5.75% | -26.9% |
| CCc1c(O)c2c(=O)n(C)c(=O)n3c4ccccc4n(c1=O)c23 | 40.4% | 41.4% | 45.7% | 26.8% | 38.9% | 39.8% |
| Cc1ccc(C(c2ccc(C)c(C)c2)C(O)C(O)C(O)CO)cc1C (stereo unspecified) | 20% | -2.25% | 0.65% | 12.9% | 6.7% | 8.85% |
| CC(=O)NC(C=O)OCC=O (stereo unspecified) | 0% | 17.9% | -22.3% | 0.55% | -29.1% | -46.9% |
| Clc1ccc(C(n2cc(Br)cn2)n2cc(Br)cn2)cc1 | 89.6% (active) | 90.8% (active) | 90.7% (active) | 90.2% (active) | 91% (active) | 87.5% (active) |
| CC(=O)/C(=C\c1ccccc1F)C(=O)CCN(C)C | 7.95% | 6.55% | 8.05% | 12.2% | 13.6% | 28.3% |
| COc1nc2c(nc(N)n2C2OC(CO)C(O)C(O)C2O)c(=O)[nH]1 (stereo unspecified) | -26.4% | -8% | -1.5% | 3.45% | 0.95% | 20.9% |
| COC(=O)C(C)(C)c1ccccc1C(C)(C)C(=O)OC | -5.85% | 6.05% | -1.4% | -7.95% | 9.35% | 3.9% |
| CCCCCCCCCCCCC(N)C(=O)O (stereo unspecified) | 3.55% | -9.15% | 28% | -15.8% | 6.7% | -1.3% |
| COC(=O)C(C)OP(=O)(OC(C)C(=O)OC)OC(C)C(=O)OC (stereo unspecified) | 0.4% | -3.55% | -4.75% | -4.05% | 15.1% | 2.7% |
| OC1CCC2OC12 (stereo unspecified) | 7.3% | 0.55% | 18.2% | 0.4% | -1.3% | 2% |
| CC1CCC(C(C)C)N(C)CC1 (stereo unspecified) | -17.2% | -22.6% | -6% | 3.75% | -8.15% | -2.2% |
| O=C(O)/C(=C(\CO)c1ccccc1)c1ccccc1 | 7.15% | 9.25% | 11% | 24.4% | 3.25% | 26.7% |
| COc1ccc2c(c1)CC[C@@H]1[C@@H]2CC[C@]2(C)[C@H](S)CC[C@@H]12 | -3.45% | -15.7% | 21.4% | -41% | 18.1% | -7.3% |
